Compounds without any hit were thinned out: in the full panel of roughly 79,000, 15% have a hit. Unmarked numbers belong to inactive results. Activity calls are given as the source filed them. Cut-off read from the data, not from the text of the source: active = growth inhibition above about 70%; inactive = the rest.
Assay: NCI Yeast Anticancer Drug Screen. Data for the bub3 strain (AID 167)
Details: S. cerevisiae bub3 mutant strain, at 50.0 µM, hits give high values
Experimental: Growth inhibition of yeast strains with defined genetic alterations is measured as a screen for potential anti-cancer activity. Selected strains with alterations in DNA damage repair or cell cycle control were exposed to compounds and growth inhibition was measured relative to vehicle treated controls. The strain used in this assay is bub3

In order of rising growth inhibition:
1. CC1=C(/C=C/C(C)=C/C=C/C(C)=C/CO)C(C)(C)CCC1  -42.2%
2. O=C(O)CCC(NC(=O)OCc1ccccc1)C(=O)O (stereo not given)  -21.2%
3. O=S(=O)(Cc1ccccc1)c1ccccc1  -17.5%
4. Cc1cc2nc(CC(=O)c3ccccc3)c(=O)[nH]c2cc1C  -15.7%
5. OCC1OC(OC2C(O)C(CO)OC2(CO)OC2OC(CO)C(O)C(O)C2O)C(O)C(O)C1O (stereo not given)  -14.2%
6. CC(=O)Oc1ccc(Br)cc1C(=O)O  -10.6%
7. Cc1cc(NC(=O)CSCC(=O)O)no1  -7.8%
8. CC1SC(N)=NC1=O (stereo not given)  -7.5%
9. CCC(C)(C)C1CCC(O)CC1 (stereo not given)  -5.15%
10. C=CCNC(=O)c1ccc(OC)cc1  -4.5%
11. Cc1ccc(O)c(C(=O)c2ccccc2)c1  -3.65%
12. NC(N)=Nc1cc2ccccc2c2ccccc12  -3%
13. CN(C)c1ccc(C(c2ccc(O)cc2)c2ccc(N(C)C)cc2)cc1  -3%
14. CCCCC/C=N/Nc1nc(C)cc(=O)[nH]1  -2.9%
15. COc1ccccc1N=Nc1c(O)ccc2cc(S(=O)(=O)O)ccc12  -2.75%
16. O=c1cc(-c2ccccc2)nc2cc(-c3ccco3)[nH]n12  -2.6%
17. O=C(O)c1cccc([N+](=O)[O-])c1O  -0.8%
18. CCOc1ccc(I)cc1  -0.75%
19. Nc1ccc(CC(=O)O)c(N)c1  4.6%
20. Cc1ccc(C(=O)NC2c3ccccc3Oc3ccccc32)cc1  6.85%
21. CC(=O)Nc1cccc(NC(C)=O)n1  7.8%
22. c1ncc2[nH]cnc2n1  8.15%
23. O=C(O)C(O)c1ccccc1 (stereo not given)  11.3%
24. COc1cc(/C=N\Nc2ccccc2)ccc1OC(=O)c1ccccc1  11.8%
25. O=c1[nH]cc(Cl)cc1O  13.2%
26. C=C[Si](OC(C)=O)(OC(C)=O)OC(C)=O  13.7%
27. CCOC(=O)c1ccc(NC(=S)P(=O)(c2ccccc2)c2ccccc2)cc1  14.9%
28. Cc1ccc(/C=C2\SC(=S)N(c3ccc(F)cc3)C2=O)o1  15.8%
29. CCCCCCCCOC(=O)c1ccccn1  16.6%
30. [O-][N+](=Nc1cccc(Cl)c1)c1cccc(Cl)c1  21.2%
31. Sc1ccc(Nc2c3ccccc3nc3ccccc23)cc1  25.6%
32. C/C(=N\NC(=O)c1ccccc1N)c1ccccc1O  26.1%
33. N#CC1(Nc2ccc3c4c(cccc24)CC3)CCCCC1  26.2%
34. CC(O)COc1ccc(-c2ccccc2)cc1 (stereo not given)  28.1%
35. CC1(C(=O)O)NC(C(=O)O)Cc2c1[nH]c1ccccc21 (stereo not given)  32.4%
36. COc1cc(OC)c2ccc(=O)oc2c1  38.5%
37. Cc1ccccc1N=C(c1ccccc1)C1C(=O)c2ccccc2C1=O  49.2%
38. O=C(CC(=O)c1ccccc1O)c1ccccc1  62.6%

For `Cc1cc(/C=C/c2ccc3cc(N(C)C)ccc3[n+]2C)c(C)n1-c1ccccc1`, the growth inhibition was 70.8% (active).
For `COc1ccc2c(NCCCCCCCCNc3c4ccccc4nc4cc(OC)ccc34)c3ccccc3nc2c1`, the growth inhibition was 90.8% (active).

Reference: PubChem BioAssay (NCI)
